Data taken from PubChem BioAssay (NCI).
Compounds without any hit were thinned out: in the full panel of roughly 83,000, 20% have a hit.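 A percent growth of 40 corresponds to 60% growth inhibition; 0 means no net growth; -100 means all cells died. Active threshold: below 10.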 Unmarked numbers belong to inactive results. Activity calls are given as the source filed them.

system: COLO 205 colon; test: NCI-60 one-dose screen, 48 h (100 = growth as untreated, 0 = no growth, -100 = all killed); settings: 10 µM unless noted

Compound	growth
CS(=O)(=O)c1ccc(/C(=N/NC(N)=S)c2ccc(F)cc2)cc1	116%
CC1(C)CC[C@]2(CO)CC[C@]3(C)C(=CC[C@@H]4[C@@]5(C)CCNCC(C)(C)[C@@H]5CC[C@]43C)[C@@H]2C1	-44.1% (active)
C=C(CNCCc1ccc(O)cc1)[C@@H]1CC[C@]2(CO)CC[C@]3(C)[C@H](CC[C@@H]4[C@@]5(C)CCC(N)C(C)(C)[C@@H]5CC[C@]43C)[C@@H]12 (some centres undefined)	-72.2% (active)
C(=N\Nc1nnc2n1N=C(c1ccccc1)CS2)/c1ccc(OCc2ccccc2)cc1	112%
O=C(/C=C\c1ccc(O)c(O)c1)c1ccccc1O	80.6%
COc1ccc(/C=C2/CCc3cc4ccc(OC)cc4[o+]c32)c(O)c1	84.1%
Cc1ccc(-c2nnc(SCc3nc(N)nc(Nc4ccccc4F)n3)n2-c2ccccc2)cc1	101%
O=C(Nc1cccc(Cl)c1)Oc1c(Cl)c(Cl)c(Cl)c(Cl)c1Cl	101%
COc1ccc(-c2csc(NC(=O)CSc3nc(C)cc(=O)[nH]3)n2)cc1	116%
Cc1c(C)c2c(c(C)c1OC(=O)CCC(=O)[O-])CCC(C)(CCCCCCCCCCC[P+](c1ccccc1)(c1ccccc1)c1ccccc1)O2 (centres undefined)	-52.9% (active)
CCN(CC)CCCNC(=O)c1c2c(n3ccccc13)C(=O)c1ncccc1C2=O	-95.6% (active)
O=C(/C=C/c1ccc([N+](=O)[O-])cc1)c1cccc(Nc2nc(Nc3ccccc3)nc(Nc3ccccc3)n2)c1	65.1%
CN1CC(c2ccccc2)C(C(=O)c2ccc(Br)cc2)C12C(=O)Nc1ccccc12 (centres undefined)	112%
COCCNC(=O)Cc1cc(-c2ccc(Cl)cc2)n(-c2ccccc2)c1C	96.3%
CNc1nc2ncc(-c3c(C)noc3C)cc2n1Cc1ccccc1	29.8%
CC1(C)CC[C@]2(CO)CC[C@]3(C)[C@H](CC[C@@H]4[C@@]5(C)CC[C@H](O)C(C)(C)[C@@H]5CC[C@]43C)[C@H]2[C@H]1O	93.8%
COC(=O)[C@@H](Cc1c[nH]c2ccccc12)NC[C@@H](O)CN1C(=O)/C(=C\c2cc(OC)c(OC)c(OC)c2)c2ccccc21	73.8%

Compound	growth
CCc1ccc(Cc2cnc(NC(=O)c3cc(C)oc3C)s2)cc1	48.6%
CN1CCN(CC(=O)N(C)c2ccc(N=C(c3ccccc3)c3c(O)[nH]c4ccc([N+](=O)[O-])cc34)cc2)CC1	28.6%
COc1cc2c(c(OC)c1OC)CCC(c1cccc(NC(=O)c3cccc(Cl)c3)c1)O2 (centres undefined)	94.2%
O=C1C2C(c3cccs3)C=C(c3ccc(Cl)cc3)N2C(=S)N1c1ccccc1 (centres undefined)	119%
CCN1CCN(c2cc(C(=O)Nc3cccc(Nc4ccc5c(OC)cccc5n4)c3)cc(C(F)(F)F)c2)CC1	-77.1% (active)
CCCNNC(=O)c1ccc(CNC(=O)/C=C/c2ccccc2)cc1	-16.5% [2.5 µM] (active)
CC(=O)Oc1ccccc1C(=O)N(Cc1ccc2c(Cl)cc(Cl)c(O)c2n1)c1ccccc1	93.7%
CN(C)c1ccc(/C=N/NC(=O)CSc2nc3sc4c(c3c(=O)n2-c2ccccc2)CCCCC4)cc1	33.8%
N#Cc1nn(-c2ccccn2)c(N)c1C#N	106%
CC(Cc1cccc2ccccc12)C(N)=O (centres undefined)	111%
Cc1nc2ccccc2c(/C=C/c2ccc(Br)cc2)c1C(=O)/C=C/c1ccccc1	-29.5% (active)
c1ccc2[nH]c(-c3ccc(-c4nccc5c4[nH]c4ccccc45)cc3)nc2c1	44.9%
Cc1[nH]c(C(=O)Nc2ccc(C(N)=O)cc2OC(C)C)c(Cl)c1Cl	115%
C/C=C(/C)C(=O)O[C@@H]1CC(C)(C)CC2C34OC(=O)[C@@]21CC[C@@]3(C)[C@]1(C)CCC2C(C)(C)C(=O)CC[C@]2(C)C1C[C@@H]4O (some centres undefined)	56.1%
C=C(C[n+]1ccccc1)[C@@H]1CC[C@]2(C(=O)OC)CC[C@]3(C)[C@H](CC[C@@H]4[C@@]5(C)CCC(=O)C(C)(C)[C@@H]5CC[C@]43C)[C@@H]12	56.1%
COC(=O)c1c(C(=O)OC)c2ccc3c4ncccc4ccc3n2c1C(=O)c1ccc(C)cc1	98.8%
O=C1c2ccccc2-c2c1c1ccncc1c(=O)n2CCCn1ccnc1	56.4%
